# Assay results taken from ChEMBL document CHEMBL1961873, “Compounds: GSK PKIS; Assays: Nanosyn kinase panel” (2012).
# Target: Receptor tyrosine-protein kinase erbB-4 (Homo sapiens) (UniProt Q15303)
# Details: at 0.1 µM
# 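Further: values are averaged percent inhibition of ERBB4 kinase activity.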
# Receptor tyrosine-protein kinase erbB-4 (Homo sapiens), sequence (Q15303 whole entry): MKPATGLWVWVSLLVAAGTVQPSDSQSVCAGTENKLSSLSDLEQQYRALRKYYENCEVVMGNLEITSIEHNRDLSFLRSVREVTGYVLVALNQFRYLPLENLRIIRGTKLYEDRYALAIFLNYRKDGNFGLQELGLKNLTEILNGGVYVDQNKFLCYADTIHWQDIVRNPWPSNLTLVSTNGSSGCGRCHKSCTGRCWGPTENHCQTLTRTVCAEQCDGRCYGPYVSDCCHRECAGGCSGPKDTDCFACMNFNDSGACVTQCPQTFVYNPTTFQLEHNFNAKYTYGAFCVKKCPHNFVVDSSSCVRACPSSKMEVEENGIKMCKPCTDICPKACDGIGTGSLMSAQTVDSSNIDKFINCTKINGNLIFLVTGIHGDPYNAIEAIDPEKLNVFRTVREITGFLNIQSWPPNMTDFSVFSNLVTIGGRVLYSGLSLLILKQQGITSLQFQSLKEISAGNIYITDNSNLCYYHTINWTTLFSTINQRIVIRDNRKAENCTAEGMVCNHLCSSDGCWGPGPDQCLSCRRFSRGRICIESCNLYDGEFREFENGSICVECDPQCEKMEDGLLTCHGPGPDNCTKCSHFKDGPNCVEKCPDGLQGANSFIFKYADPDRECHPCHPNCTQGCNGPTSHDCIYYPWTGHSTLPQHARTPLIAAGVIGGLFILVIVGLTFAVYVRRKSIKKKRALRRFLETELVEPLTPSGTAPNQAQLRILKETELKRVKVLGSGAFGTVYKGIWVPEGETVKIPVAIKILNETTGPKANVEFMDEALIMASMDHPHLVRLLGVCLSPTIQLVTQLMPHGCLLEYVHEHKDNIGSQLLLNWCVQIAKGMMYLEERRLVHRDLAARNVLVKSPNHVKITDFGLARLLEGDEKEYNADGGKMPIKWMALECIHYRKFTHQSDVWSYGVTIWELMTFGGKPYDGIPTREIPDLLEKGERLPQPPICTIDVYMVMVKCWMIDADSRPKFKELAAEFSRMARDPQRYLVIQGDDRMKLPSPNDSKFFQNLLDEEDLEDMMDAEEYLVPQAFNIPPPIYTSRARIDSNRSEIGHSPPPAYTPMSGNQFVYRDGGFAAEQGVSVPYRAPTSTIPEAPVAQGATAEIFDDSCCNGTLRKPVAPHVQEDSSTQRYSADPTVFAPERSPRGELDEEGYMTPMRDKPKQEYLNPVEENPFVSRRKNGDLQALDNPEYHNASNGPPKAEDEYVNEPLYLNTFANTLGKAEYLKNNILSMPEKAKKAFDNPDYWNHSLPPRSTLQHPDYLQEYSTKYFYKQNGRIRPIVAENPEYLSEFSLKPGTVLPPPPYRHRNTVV
row,SMILES,inhibition [%]
1,Fc1ccc(-c2cc(-c3c[nH]nc3-c3ccccn3)ccn2)cc1,8.5
2,Clc1ccc(-c2nn3ncccc3c2-c2ccnc(Nc3ccccc3)n2)cc1,27.9
3,CC1=C(C(=O)Nc2cc(Cl)c3[nH]ncc3c2)C(c2ccc(C(F)(F)F)cc2)CC(=O)N1 (stereo not drawn),11.9
4,CC(C)(CO)CNC(=O)c1ccc2c(c1)/C(=N/Nc1ccc(S(N)(=O)=O)cc1)C(=O)N2,4.68
5,COc1cccc(-c2c[nH]c3c(N/N=C/c4ccncc4)ncnc23)c1,8.94
6,Cc1ccc(O)cc1Nc1ccnc2cc(-c3ccccn3)ccc12,35.1
7,Cc1cccc2c1NC(=O)/C2=N\Nc1ccc(S(N)(=O)=O)cc1,11.5
8,CN1CCC(n2cnc(-c3ccc(F)cc3)c2-c2ccnc(Nc3ccccc3)n2)CC1,10.6
9,COc1ccc2[nH]c3c4[nH]c5ccc(OC)cc5c4c4c(c3c2c1)C(=O)NC4=O,14.5
10,CNC(=O)c1cncc(/C=C/c2ccccc2Cl)c1,3.2
11,COC(=O)Nc1nc2ccc(Oc3ccc(NC(=O)Nc4cccc(Cl)c4)cc3)cc2[nH]1,6.76
12,COc1ccc(-c2cc(-c3c[nH]nc3-c3ccccn3)ccn2)cc1,9.37
13,CCn1c(-c2nonc2N)nc2ccccc21,12.3
14,COc1ccc(CNC(=O)c2ccc(-c3cc(-c4nnc(C)o4)ccc3C)cc2)cc1,2.27
15,Fc1cccc(COc2ccc(Nc3ncnc4sc(-c5ccco5)cc34)cc2Cl)c1,28.4
16,CCn1c(-c2nonc2N)nc2c(C#CC(C)(C)O)ncc(OC3CCNCC3)c21,5.65
17,CNC(=O)c1cc(-c2ccc(F)cc2)cc(-c2ccc(S(=O)(=O)N3CCCC3)cc2)c1N,5.77

row,SMILES,inhibition [%]
1,COc1cc(N2CCN(C(C)C)CC2)ccc1Nc1nc(Nc2ccc(F)cc2C(N)=O)c2cc[nH]c2n1,35.2
2,CCn1c(-c2nonc2N)nc2cnc(Oc3cccc(NC(=O)c4ccc(N(C)C)cc4)c3)cc21,8.23
3,COc1ccc2c(-c3ccnc(Nc4cccc(OC(F)(F)F)c4)n3)cnn2n1,8.76
4,NS(=O)(=O)c1ccc(N/N=C2\C(=O)Nc3ccc4ncccc4c32)cc1,11.4
5,O=C(Nc1n[nH]c2cc(-c3ccc(F)cc3)ccc12)C1CC1,6.81
6,c1cc(-c2cnn3nc(N4CCOCC4)ccc23)nc(NC2CC2)n1,13.6
7,CCc1nn2ncccc2c1-c1ccnc(NC2CC2)n1,3.42
8,CN1CCC(n2cnc(-c3ccc(F)cc3)c2-c2ccnc(N)n2)CC1,8.28
9,COc1ccc(-c2cc3c(N)ncnc3o2)cc1,-1.91
10,COc1ccc(-c2oc3ncnc(N)c3c2-c2ccc(NC(=O)Nc3cc(C(F)(F)F)ccc3F)cc2)cc1,12.8
11,COc1cc(Nc2nccc(Nc3ccc4c(C)n[nH]c4c3)n2)cc(OC)c1OC,11.9
12,COC(=O)c1sc(-n2cnc3cc(OC)c(OC)cc32)cc1OCc1ccccc1C(F)(F)F,8.62
13,N#Cc1c(NC(=O)c2ccc(F)cc2)sc2c1CCCC2,5.37
14,NS(=O)(=O)c1ccc(Nc2ncc(-c3ccccc3)o2)cc1,8.79
15,CCn1cc(-c2ccnc3[nH]ccc23)c(-c2cccc(NC(=O)Nc3ccc(OCc4ccccc4)cc3)c2)n1,9.5
16,c1ccc(-c2nc3n(c2-c2ccc4c(c2)OCO4)CCC3)nc1,3.67
